Reference: PubChem BioAssay (EPA / NIEHS)
Values joined by “and” are separate entries in the source; they are usually repeats but may differ in a detail not shown here. Equal entries are not always repeated. Inconclusive results are not listed. A structure can be active in one record and inactive in another. Active and inactive are the calls of the source. The calls were made as follows, unless noted: active = hit-call score of the fitted dose curve at least 0.9, where 1 is the maximum; inconclusive = response in the unintended direction; inactive = score below 0.9.

What was measured:
[1] = target: Estrogen receptor (Homo sapiens) (UniProt P03372); assay: OT_ERa_GFPERaERE_0480: Odyssey Thera (OT) 8-hour HeLa Transcription Induction Assay for Estrogen Receptor (AID 2283381; active = hit-call score of the fitted dose curve at least 0.9, where 1 is the maximum; inactive = score below 0.9)
How it was run: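 Fluorescent reporter signal, imaged by microscopy and scored with image-analysis algorithms, was taken 8 h after chemical dosing of HeLa cells; activity was fitted upward relative to DMSO.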

[2] = target: Estrogen receptor (Homo sapiens) (UniProt P03372); assay: OT_ERa_GFPERaERE_0120: Odyssey Thera (OT) 2-hour HeLa Transcription Induction Assay for Estrogen Receptor (AID 2283382)
How it was run: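 HeLa, 384-well, 2 h chemical exposure; GFP reporter induction (ERE), fluorescence microscopy; high content image analysis; positive fitting direction vs DMSO.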

[3] = target: Retinoic acid receptor RXR-alpha (Homo sapiens) (UniProt P19793); assay: OT_NURR1_NURR1RXRa_0480: Odyssey Thera (OT) 8-hour HEK293T Protein Complementation Assay for Nurr1/retinoid X receptor (RXR) (AID 2283385)
How it was run: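 8 h compound exposure, HEK293T; Nurr1/RXRα fragment complementation; fluorescence intensity; positive fitting direction vs DMSO baseline.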

[4] = target: Peroxisome proliferator-activated receptor gamma (Homo sapiens) (UniProt P37231); assay: OT_PPARg_PPARgSRC1_0480: Odyssey Thera (OT) 8-hour Protein-Complementation Assay for Peroxisome Proliferator-activated Receptor Gamma / SRC-1 Co-activator (AID 2283387)
How it was run: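 Protein-fragment complementation of split Venus YFP reports PPARg/SRC-1 interaction in HEK293T (transfected 48 h before treatment), exposed 8 h. Readout: N/C fluorescence ratio at 488 nm from imaging, Draq5 for segmentation, positive fit relative to DMSO.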

[5] = target: Peroxisome proliferator-activated receptor gamma (Homo sapiens) (UniProt P37231); assay: OT_PPARg_PPARgSRC1_1440: Odyssey Thera (OT) 24-hour Protein-Complementation Assay for Peroxisome Proliferator-activated Receptor Gamma/ SRC-1 Co-activator (AID 2283388)
How it was run: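 HEK293T transiently transfected with PPARg/SRC-1 split-Venus YFP fusions 48 h before dosing, then treated 24 h at 37C. Fixed cells imaged; nuclear/cytoplasmic 488 nm fluorescence ratio, gain of signal versus DMSO.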

[6] = target: Retinoic acid receptor RXR-alpha (Homo sapiens) (UniProt P19793); assay: OT_NURR1_NURR1RXRa_1440: Odyssey Thera (OT) 24-hour HEK293T Protein Complementation Assay for Nurr1/retinoid X receptor (RXR) (AID 2283386)
How it was run: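 Interaction of Nurr1 with RXRα brings fused reporter fragments together in human HEK293T cells, restoring a functional reporter. Fluorescence intensity is measured 24 h after chemical treatment, and values are analysed in the positive direction against DMSO.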

[7] = target: Bile acid receptor (Homo sapiens) (UniProt Q96RI1); assay: OT_FXR_FXRSRC1_0480: Odyssey Thera (OT) 8-hour HEK293T Protein-Complementation Assay for Farnesoid X receptor/SRC-1 Co-activator (AID 2283383)
How it was run: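 Human kidney HEK293T cells carried FXR/SRC-1 fragment-complementation constructs. Compounds were added and incubated 8 h. Reporter reassembly upon receptor–co-activator interaction was then quantified by fluorescence, with curves fitted in the positive direction relative to DMSO.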

[8] = target: Bile acid receptor (Homo sapiens) (UniProt Q96RI1); assay: OT_FXR_FXRSRC1_1440: Odyssey Thera (OT) 24-hour HEK293T Protein-Complementation Assay for Farnesoid X receptor/SRC-1 Co-activator (AID 2283384)
How it was run: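 Compounds are applied to human kidney HEK293T cells expressing bait and prey fused to reporter protein fragments; after 24 h, reconstituted reporter fluorescence is measured. Activity is fitted as signal gain over DMSO.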

[9] = target: Estrogen receptor beta (Homo sapiens) (UniProt Q92731); assay: OT_ER_ERbERb_1440: Odyssey Thera (OT) 24-hour HEK293T Protein-Complementation Assay for Estrogen Receptor-beta/-beta Homodimer (AID 2283380);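 also: fluorescence gain from ER beta LBD homodimer complementation read by laser scanning cytometry; scored as signal increase over DMSO baseline for both agonists and antagonists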
How it was run: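 Fluorescence increase, nuclear for agonists or whole-cell for antagonists, relative to DMSO vehicle, quantified by laser scanning cytometer after fixation and Draq5 staining. Readout from 24 h treatment of HEK293T cells carrying complementation-paired ER beta LBD (aa 310-547).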

Chain of Bile acid receptor (Homo sapiens) (Q96RI1 whole entry, looked up, the tested form may be a part): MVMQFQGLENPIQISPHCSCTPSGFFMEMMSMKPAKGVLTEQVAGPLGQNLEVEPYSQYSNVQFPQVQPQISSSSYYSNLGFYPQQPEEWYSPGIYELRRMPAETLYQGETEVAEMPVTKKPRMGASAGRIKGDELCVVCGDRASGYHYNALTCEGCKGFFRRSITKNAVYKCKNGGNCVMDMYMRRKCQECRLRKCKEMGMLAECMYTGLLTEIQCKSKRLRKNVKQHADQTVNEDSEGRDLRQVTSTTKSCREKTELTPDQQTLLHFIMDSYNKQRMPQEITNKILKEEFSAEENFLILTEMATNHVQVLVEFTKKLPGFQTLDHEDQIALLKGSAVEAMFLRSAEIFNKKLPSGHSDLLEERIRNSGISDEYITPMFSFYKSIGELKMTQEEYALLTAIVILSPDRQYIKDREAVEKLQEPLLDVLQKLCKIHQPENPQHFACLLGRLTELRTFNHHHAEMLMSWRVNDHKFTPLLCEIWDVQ
Chain of Peroxisome proliferator-activated receptor gamma (Homo sapiens) (P37231 whole entry, looked up, the tested form may be a part): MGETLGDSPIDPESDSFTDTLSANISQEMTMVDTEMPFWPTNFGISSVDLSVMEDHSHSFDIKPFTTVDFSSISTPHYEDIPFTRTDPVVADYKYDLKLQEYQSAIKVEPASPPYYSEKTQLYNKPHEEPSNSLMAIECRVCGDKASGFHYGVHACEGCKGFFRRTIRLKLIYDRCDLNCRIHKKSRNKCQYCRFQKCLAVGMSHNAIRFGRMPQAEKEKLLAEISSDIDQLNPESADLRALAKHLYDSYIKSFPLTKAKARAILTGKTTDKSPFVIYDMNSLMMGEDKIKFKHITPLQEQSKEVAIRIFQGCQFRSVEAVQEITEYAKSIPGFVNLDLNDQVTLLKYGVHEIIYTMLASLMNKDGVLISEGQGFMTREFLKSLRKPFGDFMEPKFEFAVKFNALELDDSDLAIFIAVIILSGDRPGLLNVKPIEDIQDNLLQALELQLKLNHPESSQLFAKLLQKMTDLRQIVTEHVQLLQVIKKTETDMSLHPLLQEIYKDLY
Chain of Estrogen receptor (Homo sapiens) (P03372 whole entry, looked up): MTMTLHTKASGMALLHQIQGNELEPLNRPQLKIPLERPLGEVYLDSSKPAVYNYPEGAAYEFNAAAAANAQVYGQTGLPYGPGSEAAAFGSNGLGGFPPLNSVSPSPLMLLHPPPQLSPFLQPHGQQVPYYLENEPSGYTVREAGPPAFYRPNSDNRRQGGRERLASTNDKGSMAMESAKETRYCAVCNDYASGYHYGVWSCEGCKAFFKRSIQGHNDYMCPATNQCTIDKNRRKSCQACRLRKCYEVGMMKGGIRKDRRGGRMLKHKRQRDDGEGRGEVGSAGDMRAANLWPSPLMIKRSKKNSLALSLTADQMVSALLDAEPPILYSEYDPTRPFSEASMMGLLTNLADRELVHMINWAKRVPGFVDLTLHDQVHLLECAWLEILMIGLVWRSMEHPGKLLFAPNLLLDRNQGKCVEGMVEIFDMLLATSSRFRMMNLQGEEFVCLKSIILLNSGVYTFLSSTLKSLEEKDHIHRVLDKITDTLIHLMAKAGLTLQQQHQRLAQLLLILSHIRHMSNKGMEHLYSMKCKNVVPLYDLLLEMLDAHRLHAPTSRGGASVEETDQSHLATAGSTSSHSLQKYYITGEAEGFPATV
Chain of Retinoic acid receptor RXR-alpha (Homo sapiens) (P19793 whole entry, looked up, the tested form may be a part): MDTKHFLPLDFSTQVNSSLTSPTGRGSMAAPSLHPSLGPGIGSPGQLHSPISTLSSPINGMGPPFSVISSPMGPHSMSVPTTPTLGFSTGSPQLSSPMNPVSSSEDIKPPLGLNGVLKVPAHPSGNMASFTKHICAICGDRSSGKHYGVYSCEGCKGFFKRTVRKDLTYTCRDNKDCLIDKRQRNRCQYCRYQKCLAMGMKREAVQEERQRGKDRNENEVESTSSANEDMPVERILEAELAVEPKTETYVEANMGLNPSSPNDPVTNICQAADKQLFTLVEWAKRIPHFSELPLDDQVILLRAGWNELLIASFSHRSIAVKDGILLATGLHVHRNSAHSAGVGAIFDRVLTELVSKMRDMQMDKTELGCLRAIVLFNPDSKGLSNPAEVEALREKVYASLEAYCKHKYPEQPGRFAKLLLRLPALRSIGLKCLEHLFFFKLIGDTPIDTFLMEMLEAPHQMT
Chain of Estrogen receptor beta (Homo sapiens) (Q92731 whole entry, looked up, the tested form may be a part): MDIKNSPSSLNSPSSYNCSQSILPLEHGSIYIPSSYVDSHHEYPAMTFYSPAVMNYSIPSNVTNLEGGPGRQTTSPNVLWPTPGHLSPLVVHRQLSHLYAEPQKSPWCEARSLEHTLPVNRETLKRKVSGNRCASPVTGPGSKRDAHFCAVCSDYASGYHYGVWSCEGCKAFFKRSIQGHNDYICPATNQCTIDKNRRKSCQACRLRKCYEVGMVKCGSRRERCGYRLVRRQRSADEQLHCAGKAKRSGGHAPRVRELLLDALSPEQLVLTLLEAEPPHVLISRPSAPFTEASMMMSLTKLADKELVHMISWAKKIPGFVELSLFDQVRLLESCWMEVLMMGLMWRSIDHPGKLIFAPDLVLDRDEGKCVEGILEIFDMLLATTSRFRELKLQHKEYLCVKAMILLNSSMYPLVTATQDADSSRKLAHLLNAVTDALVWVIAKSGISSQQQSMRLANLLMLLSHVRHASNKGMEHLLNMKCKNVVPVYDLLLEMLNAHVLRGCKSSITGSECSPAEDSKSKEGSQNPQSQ

SMILES | outcome [1] | outcome [2] | outcome [3] | outcome [4] | outcome [5] | outcome [6] | outcome [7] | outcome [8] | AC50 [1] | AC50 [3] | AC50 [6] | outcome [9]
Cc1nc(C)nc(N2C[C@@H](C)N(c3ccnc([C@@H](C)O)n3)[C@@H](C)C2)n1 | inactive | inactive | inactive | inactive | inactive |  |  |  |  |  |  | 
CC(=O)OC/C=C(\C)CCC=C(C)C | inactive | inactive | inactive | inactive | inactive | inactive |  |  |  |  |  | 
Cc1cc(=O)[nH]c(=S)[nH]1 | inactive | inactive | inactive | inactive | inactive | inactive | inactive | inactive |  |  |  | 
NCCO | inactive | inactive | inactive |  |  | inactive |  |  |  |  |  | 
NC(=O)Cn1c(=O)cc(CCN2CCN(c3nccc4sccc34)CC2)c2ccc(F)cc21 | inactive | inactive |  | inactive | inactive |  | inactive | inactive |  |  |  | 
CC=Cc1ccc(O)c(OC)c1 |  | inactive | inactive | inactive | inactive | inactive |  |  | 76.2 µM (active) |  |  | 
Nc1ccc(S(=O)(=O)c2ccc(N)cc2)cc1 | inactive | inactive | inactive | inactive | inactive | inactive | inactive | inactive |  |  |  | 
COc1cc(S(=O)(=O)O)c(C)cc1N=Nc1c(O)ccc2cc(S(=O)(=O)O)ccc12 | inactive | inactive |  | inactive | inactive | inactive | inactive | inactive |  | 50 µM (active) and 61.4 µM (active) | 75.9 µM (active) | 
CC1(C)CC(N=C=O)CC(C)(CN=C=O)C1 (stereo not drawn) | inactive | inactive | inactive | inactive | inactive | inactive | inactive | inactive |  |  |  | 
Cc1ccc(Cl)cc1 | inactive | inactive | inactive | inactive | inactive | inactive | inactive |  |  |  |  | 
CC(CO)OC(C)CO (stereo not drawn) (tested in a mixture with another compound) | inactive | inactive | inactive | inactive | inactive | inactive |  | inactive |  |  |  | 
FC(F)(F)C(F)(F)C(F)(F)C(F)(F)C(F)(F)C(F)(F)CCI | inactive | inactive | inactive | inactive | inactive | inactive |  |  |  |  |  | 
O=C(OCCCCCOC(=O)c1ccccc1)c1ccccc1 | inactive | inactive | inactive | inactive | inactive |  |  |  |  | 72.2 µM (active) |  | 
NCC1(Cc2noc(=O)[nH]2)CCCCC1 | inactive | inactive | inactive | inactive | inactive | inactive |  |  |  |  |  | 
C[C@]12C=CC(=O)C=C1CC[C@@H]1[C@@H]2C(=O)C[C@@]2(C)[C@H]1CC[C@]2(O)C(=O)CO | inactive | inactive |  | inactive | inactive | inactive |  |  |  |  |  | inactive
CCNc1cccc(C)c1 | inactive | inactive | inactive | inactive | inactive | inactive |  |  |  |  |  | 
Nc1ccc2c(c1)C(=O)c1ccccc1C2=O | inactive | inactive |  | inactive | inactive |  |  |  |  |  |  | 
c1cc(-c2ccncc2)ccn1 | inactive | inactive |  | inactive | inactive | inactive |  |  |  |  |  | 
